In PubChem BioAssay (NCI):
Compounds without any hit were thinned out: in the full panel of roughly 83,000, 20% have a hit.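 Testing used 96-well plates and a 48-hour single-concentration exposure. Example: -40 means 40% of the starting cells died.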 Active and inactive are the calls of the source. The calls were made as follows: active = growth percent below 10; inactive = the rest.

test system: MDA-MB-435 melanoma; test: NCI-60 one-dose screen, 48 h (100 = growth as untreated, 0 = no growth, -100 = all killed); details: 10 µM unless noted

SMILES	growth
C=C1C(=O)O[C@H]2[C@H]1CC/C(COC(=O)/C=C\C(=O)O)=C\CC[C@@]1(C)O[C@@H]21	107% (inactive)
CCCCC1CCc2cccc3c(SCC(=O)N(C)c4ccc(Cl)cc4)cc[n+]1c23 (stereo not drawn)	103% (inactive)
O=C(c1nc2ccccc2[nH]1)C1C(c2cccc([N+](=O)[O-])c2)C2CC3CCCCC3N2[C@@]12C(=O)Nc1cc(Cl)ccc12 (stereo partly drawn)	35.8% (inactive)
O=C1/C(=C/c2ccc(O)cc2)COc2ccc(O)cc21	94.8% (inactive)
O=C1/C(=C/c2ccc(O)cc2)COc2ccc(O)c(O)c21	19.5% (inactive)
COc1cc2nc(NC3CCCC3)nc(NC3CCN(C(C)C)CC3)c2cc1OC	-34.3% (active)
Cc1ccccc1CNC(=O)C1CN(c2ccc(Cl)cc2)N(c2ccc(Cl)cc2)C1=O (stereo not drawn)	35.9% (inactive)
COc1cc(C2CC(c3ccc(Nc4nc(NCCO)nc(N5CCOCC5)n4)cc3)=NN2c2cc(Cl)cc(Cl)c2)cc(OC)c1OC (stereo not drawn)	49.6% (inactive)
O=C(c1nc2ccccc2[nH]1)C1C(c2ccc([N+](=O)[O-])cc2)C2CC3CCCCC3N2[C@@]12C(=O)Nc1cc(Cl)ccc12 (stereo partly drawn)	23% (inactive)
O=C(Cn1cc(COc2ncnc3c2cnn3-c2ccccc2)nn1)Nc1cccc2ccccc12	94% (inactive)
CN1C(=O)N(C)C2Nn3c(s/c(=C\c4ccc(Cl)cc4Cl)c3=O)=NC21 (stereo not drawn)	8.74% (active)
O=Cc1cc2ccccc2nc1Nc1nccs1	81.4% (inactive)
O=C1/C(=C/c2cccc(O)c2)COc2ccc(O)cc21	60.3% (inactive)
